Reference: ChEMBL document CHEMBL3433997, “St. Jude Leishmania screening dataset” (2016)

Tests used:
Assay type in all cases: functional
[1] = target: Solute carrier family 2, facilitated glucose transporter member 1 (Homo sapiens) (UniProt P11166); assay: ST_JUDE_LEISH: Cytotoxicity at 2uM final concentration against transgenic Leishmania Mexicana promastigotes LmGLUT1 that are glucose transport deficient and complemented with the human glucose transporter GLUT1. Activity is measured by DNA content using SYBR green in vitro
Sequence of Solute carrier family 2, facilitated glucose transporter member 1 (Homo sapiens) (P11166 whole entry): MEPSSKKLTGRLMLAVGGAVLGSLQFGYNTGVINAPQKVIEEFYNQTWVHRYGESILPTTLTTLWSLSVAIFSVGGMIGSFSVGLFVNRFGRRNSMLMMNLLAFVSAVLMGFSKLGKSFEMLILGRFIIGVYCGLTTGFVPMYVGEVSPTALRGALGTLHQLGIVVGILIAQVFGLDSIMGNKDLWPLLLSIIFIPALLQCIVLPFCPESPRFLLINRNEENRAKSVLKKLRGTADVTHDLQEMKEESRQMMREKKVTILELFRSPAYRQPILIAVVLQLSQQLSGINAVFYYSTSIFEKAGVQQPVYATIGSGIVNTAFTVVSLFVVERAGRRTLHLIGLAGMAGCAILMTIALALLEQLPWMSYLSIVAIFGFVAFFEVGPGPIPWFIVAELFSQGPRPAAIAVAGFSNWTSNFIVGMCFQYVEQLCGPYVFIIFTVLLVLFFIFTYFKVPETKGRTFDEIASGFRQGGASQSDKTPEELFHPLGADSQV

[2] = target: Hexose transporter 1 (Plasmodium falciparum) (UniProt O97467); assay: ST_JUDE_LEISH: Cytotoxicity at 2uM final concentration against transgenic Leishmania Mexicana promastigotes LmPfHT that are glucose transport deficient and complemented with the Plasmodium falciparum hexose transporter. Activity is measured by DNA content using SYBR green in vitro
[3] = target: Glucose transporter (Leishmania mexicana) (UniProt O61059); assay: ST_JUDE_LEISH: Cytotoxicity at 2uM final concentration against transgenic Leishmania Mexicana promastigotes LmGT2 that are glucose transport deficient and complemented with the L. Mexicana glucose transporter 2. Activity is measured by DNA content using SYBR green in vitro

SMILES	inhibition [1]	inhibition [2]	inhibition [3]
c1ccc2sc(-c3csc(Nc4ccncc4)n3)nc2c1	-1.14%	1.09%	6.37%
c1ccc(-c2[nH]c3ccccc3c2CN2CCC(N3CCCCC3)CC2)nc1	-2.72%	-0.46%	-1.64%
CC(=O)Nc1ccc(C(=O)Nc2ccc(-c3cccc(-c4nc5cc(C(F)(F)F)ccc5[nH]4)c3)cc2)cn1	-0.12%	0.25%	-0.11%
CCOC(=O)N1CCN(CCCNc2c3ccccc3nc3ccccc23)CC1	6.23%	4.08%	1.91%
CCN(CC)CCCN1CCN(C(=O)c2cccc(-c3noc(C(F)(F)F)n3)c2)CC1	5.54%	4.63%	4%
COc1ccc(Oc2ccc(-c3c(C)[nH]c(C)c(Cl)c3=O)cc2)cc1	2.75%	3.46%	2.72%
O=C(NCCCCCN1CCC(c2ccc(O)cc2)CC1)c1ccc(-c2ccccc2)cc1	5.44%	3.34%	6%
CCOc1ccc2c(=NN=Cc3cccc(Cl)c3)cc(C)[nH]c2c1	8.03%	6.27%	16%
Clc1nc(Cl)c2c(ccn2Cc2ccccc2)n1	1.47%	0.9%	2.54%
CC(C)c1ccc(CN2CCCCC(NC(=O)c3cc(-c4ccccc4F)cs3)C2)cc1 (stereo not given)	8.71%	8.1%	11.2%
Cc1ccccc1C1CCN(C2CCC(NC(=O)/C=C/c3c(F)ccc(F)c3F)CC2)CC1 (stereo not given)	2.52%	2.75%	2.13%
O=C(Nc1cccc(C(F)(F)F)c1)Nc1ccc(Cl)c(C(F)(F)F)c1	-1.34%	-2.17%	-0.99%
CCCN1CCC(NCc2cn(C)nc2-c2ccc(Oc3ccccc3)cc2)CC1	10.8%	11%	11.5%
Cc1cccc2nc(-c3cccc(-c4cccc(NC(=O)c5cncn5C)c4)c3)[nH]c12	-0.07%	3.4%	4.6%
Cc1cccc(C(=O)N2CCN(Cc3cccc(NC(=O)c4ccco4)c3)CC2)c1	-1.31%	1.48%	1.47%
CC(C)COc1ccc(Cl)cc1Cc1ccc(-c2nc3cc(N4CCN(C)CC4)ccc3[nH]2)o1	4.56%	1.63%	2.01%
FC(F)(F)c1ccc2[nH]c(-c3ccc(-c4ccc(CNCC5CCCO5)cc4)cc3)nc2c1 (stereo not given)	3.49%	2.61%	1.84%
CN(C)CCOc1ccc(-n2c(-c3nonc3N)nc3cncc(-c4ccc(F)cc4)c32)cc1	3.17%	3.94%	2.52%

SMILES	inhibition [1]	inhibition [2]	inhibition [3]
CCOc1cc2ncnc(Nc3cc(Cl)c(Cl)c(Cl)c3)c2cc1OCC	0.38%	1.95%	1.59%
CN1CC[C@@H](Oc2cc(CNC(=O)c3ccc(-c4ccc(Cl)cc4)s3)ccc2C(F)(F)F)C1	-1.97%	-1.98%	-1.59%
Cc1c2ccc(N(C)c3ccnc(Nc4ccc5c(c4)nc(NC(C)C)n5C)n3)cc2nn1C	0.46%	1.01%	-1.42%
CC(C)CCCC(C)(C)NC[C@@H](O)[C@H](Cc1ccccc1)NC(=O)c1cccc(OCC2CC2)c1	1.19%	1.25%	1.85%
CN1CCN(Cc2cccc(-c3ccc4c(Nc5ccc(Oc6ccccc6)cc5)ccnc4c3)c2)CC1	12.9%	17%	18.6%
Cc1cc(C)n(Cc2ccc(C(=O)NCC3CCCCC3)cc2)n1	4.03%	2.07%	2.61%
CCCCCCNc1c2ccccc2nc2ccccc12	4.99%	9.27%	3.25%
CN(c1ccccc1)c1ccnc(NC(=N)Nc2ccc(Cl)cc2)n1	5.16%	5.4%	5.1%
CCN(c1ccccc1)S(=O)(=O)c1ccc(NC(=O)c2cc(-c3cc(C)ccc3O)n[nH]2)cc1	-1.82%	5.38%	-1.84%
CCCC1N=C(N)N=C(N)N1c1ccccc1 (stereo not given)	2.1%	-1.28%	0.53%
CCNc1cc(C)nc(Nc2ccc(NC(=O)c3cccs3)cc2)n1	4.59%	5.9%	1.85%
N=c1sc2ccccc2n1CC(O)c1ccc(Cl)c(Cl)c1 (stereo not given)	-1.41%	1.26%	0.57%
FC(F)(F)c1cccc(N=C(S)NN=Cc2ccccn2)c1	-0.57%	4.7%	1.52%
Cc1cccc2nc(-c3cccc(-c4ccc(NC(=O)Nc5ccc6c(c5)OCO6)cc4)c3)[nH]c12	1.72%	0.05%	2.58%
Cc1cc(Nc2ccncc2)n2nc(C)c(-c3ccccc3Cl)c2n1	2.97%	1.58%	6.28%
CNCCNCc1cccc(-c2ccc(-c3nc4cccc(C)c4[nH]3)s2)c1	-0.6%	0.01%	-0.03%
COc1cccc(NC(=O)CSc2nc(-c3ccccc3Cl)ns2)c1	5.33%	4.86%	6.13%
